This note sets out measurements from PubChem BioAssay AID1159580 (chemical genetic matrix, 2015).

Molecules are shown by their SMILES. Hit rate of the full screen: of about 5,500 compounds, about 2,000 (36%) were called active. Not shown: some 18% with an inconclusive outcome. Some of the results follow. Values without a mark were called inactive. Rule as the data show it: active = normalized growth mostly below about 0.91 (no sharp cut-off); inconclusive = no clear call, values can overlap the other calls; inactive = mostly above about 0.92.

A short description of this assay: chemical genetic growth profiling, strain panel (AID 1159580).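 Also: tested at 20 µM; growth read once vehicle control cultures reached saturation at 30 °C; 1 = growth at the plate median or of vehicle wells; lower values mean less growth of the strain.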 To be noted: S. cerevisiae deletion strains, growth OD.

For `COc1ccc2c(c1)CCC1C2CC[C@@]2(C)C1CC[C@@H]2NCCCCCCN1C(=O)C=CC1=O` (stereo partly drawn), the normalized growth (locus YAL013W, strain DEP1, active compounds read low) is 0.989; the normalized growth (locus YAL040C, strain CLN3, active compounds read low) is 0.444 (active); the normalized growth (locus YCL061C, strain MRC1 (second series), active compounds read low) was 0.998; the normalized growth (locus YDR150W, strain NUM1, active compounds read low) was 0.976; the normalized growth (locus YDR363W, strain ESC2, active compounds read low) is 0.988; the normalized growth (locus YER002W, strain NOP16, active compounds read low) is 0.843 (active). Further, the normalized growth runs as follows: (locus YJR075W, strain HOC1, active compounds read low) 0.997; (locus YMR307W, strain GAS1, active compounds read low) 0.93; (locus YNL197C, strain WHI3, active compounds read low) 1.07; (locus YNL224C, strain SQS1, active compounds read low) 0.256 (active); (locus YNL322C, strain KRE1, active compounds read low) 0.984; (locus YOR083W, strain WHI5 (second series), active compounds read low) 1.02. The normalized growth (locus YPL241C, strain CIN2, active compounds read low) was 0.993.
